# According to PubChem BioAssay (EPA / NIEHS):
# Records with an inconclusive call do not appear. Active and inactive are the calls of the source. The calls were made as follows, unless noted: active = hit-call score of the fitted dose curve at least 0.9, where 1 is the maximum; inconclusive = response in the unintended direction; inactive = score below 0.9.
# Columns and labels:
# [1] = TOX21_p53_BLA_p2_viability: Viability Assessment in the Tox21 HCT-116 p53 Agonism Beta-lactamase Assay, Phase 2 (AID 2283591);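 also: compound exposure lasted 16 h at 37 °C; actives lower the ATP signal meaning cytotoxicity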
# Summary of the method: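 HCT-116 p53-bla cells (4000/well) rested 5 h at 37C, then received compounds in DMSO (217-fold dilution) for 16 h at 37C, 5% CO2. After the CCF4 read, CellTiter-Glo was added; ATP luminescence was read after 30 min at room temperature.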
# [2] = molecular target: Cellular tumor antigen p53 (Homo sapiens) (UniProt P04637); assay: TOX21_p53_BLA_p2_ratio: Tox21 HCT-116 p53 Agonism Beta-lactamase Assay, Ratio, Phase 2 (AID 2283592)
# Summary of the method: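 HCT116 cells carrying a p53-responsive beta-lactamase reporter were plated, incubated 5 h at 37C, then dosed with compounds in DMSO (217-fold dilution) for 16 h. CCF4-AM substrate was added for 2 h at room temperature; the 460/530 nm emission ratio gave gain-of-signal activity relative to DMSO.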
# [3] = molecular target: Cellular tumor antigen p53 (Homo sapiens) (UniProt P04637); assay: TOX21_p53_BLA_p3_ratio: Tox21 HCT-116 p53 Agonism Beta-lactamase Assay, Ratio, Phase 3 (AID 2283596)
# Summary of the method: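 HCT116 p53-bla cells (4000/well) given compound in DMSO (217-fold dilution) after 5 h, incubated 16 h at 37C. CCF4-AM substrate 2 h at room temperature; 460/530 nm emission ratio, gain fitted against DMSO.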
# [4] = TOX21_p53_BLA_p4_viability: Viability Assessment in the Tox21 HCT-116 p53 Agonism Beta-lactamase Assay, Phase 4 (AID 2283597);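 also: hits lower the luminescence signal meaning cytotoxicity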
# Summary of the method: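 HCT116 p53-bla cells (4000/well) rested 5 h at 37C, then received compounds in DMSO (217-fold dilution) for 16 h at 37C, 5% CO2. CellTiter-Glo was added after the CCF4-AM read, and luminescence was read after 30 min at room temperature.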
# [5] = molecular target: Cellular tumor antigen p53 (Homo sapiens) (UniProt P04637); assay: TOX21_p53_BLA_p5_ratio: Tox21 HCT-116 p53 Agonism Beta-lactamase Assay, Ratio, Phase 5 (AID 2283599)
# Summary of the method: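 HCT-116 cells carrying a p53-inducible beta-lactamase reporter were seeded at 4000 cells/well and dosed after 5 h with compound in DMSO (217-fold dilution). After 16 h at 37C, CCF4-AM substrate was added for 2 h, and the 460/530 nm emission ratio was scored as gain-of-signal versus DMSO.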
# [6] = TOX21_p53_BLA_p5_viability: Viability Assessment in the Tox21 HCT-116 p53 Agonism Beta-lactamase Assay, Phase 5 (AID 2283600)
# Summary of the method: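 Cells were plated at 4000/well, rested 5 h at 37C, then given compounds in DMSO (217-fold dilution) for 16 h at 37C, 5% CO2. Following the CCF4-AM beta-lactamase read, CellTiter-Glo was added and luminescence was read after 30 min at room temperature.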
# [7] = molecular target: Cellular tumor antigen p53 (Homo sapiens) (UniProt P04637); assay: TOX21_p53_BLA_p4_ratio: Tox21 HCT-116 p53 Agonism Beta-lactamase Assay, Ratio, Phase 4 (AID 2283601)
# Summary of the method: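 HCT116 cells carrying an inducible beta-lactamase reporter were plated at 4000 cells/well, rested 5 h, then exposed to compounds in DMSO (217-fold dilution) for 16 h at 37C. CCF4-AM substrate was loaded 2 h at room temperature; 460/530 nm emission ratio scored gain-of-signal versus DMSO.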
# [8] = tested on: Brachyury (BRA) Protein Expression, Deisenroth Lab, TBXT (gene 6862); assay: CCTE_Deisenroth_DEVTOX-GLR_legacy_Bra: (Legacy) CCTE's DevTox GLR-Endo Assay Evaluation of Brachyury (BRA) Protein Expression, Deisenroth Lab (AID 2284329; active = hit-call score of the fitted dose curve at least 0.9, where 1 is the maximum; inactive = score below 0.9)
# Summary of the method: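 RUES2-GLR human pluripotent cells differentiated 48 h with two 24-h-interval chemical exposures (1 nM - 200 uM, 10 points); fixed, nuclear-stained, imaged. Bra+ cell percentage (intensity 5x BMAD above pluripotent control median) fitted relative to 0.2% DMSO.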
# [9] = CCTE_Deisenroth_DEVTOX-GLR_legacy_CellCount: (Legacy) Viability Assessment in CCTE's DevTox GLR-Endo Assay, Deisenroth Lab (AID 2284331; active = hit-call score of the fitted dose curve at least 0.9, where 1 is the maximum; inactive = score below 0.9); conditions: actives raise or lower the signal
# Summary of the method: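 Seed RUES2-GLR 24 h; differentiate 48 h, dosing at 0 and 24 h; fix, stain nuclei; image 5 fields/well; count nuclei. Conc. 1 nM - 200 uM, single technical replicate, n=4 experiments; bidirectional fit vs 0.2% DMSO.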
# [10] = tested on: SRY-box transcription factor 17 (SOX17) Protein Expression, Deisenroth Lab, SOX17 (gene 64321); assay: CCTE_Deisenroth_DEVTOX-GLR_legacy_Sox17: (Legacy) CCTE's DevTox GLR-Endo Assay Evaluation of SRY-box transcription factor 17 (SOX17) Protein Expression, Deisenroth Lab (AID 2284341; active = hit-call score of the fitted dose curve at least 0.9, where 1 is the maximum; inactive = score below 0.9); conditions: actives raise or lower the signal
# Summary of the method: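 Using the RUES2-GLR line, compounds are tested as 10-point series during 48-h defined-media differentiation. Sox17 reporter fluorescence per cell determines positivity; endpoint is percentage positive, analysed bidirectionally versus DMSO baseline.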
# [11] = tested on: SRY-box transcription factor 2 (SOX2) Protein Expression, Deisenroth Lab, SOX2 (gene 6657); assay: CCTE_Deisenroth_DEVTOX-GLR_legacy_Sox2: (Legacy) CCTE's DevTox GLR-Endo Assay Evaluation of SRY-box transcription factor 2 (SOX2) Protein Expression, Deisenroth Lab (AID 2284346; active = hit-call score of the fitted dose curve at least 0.9, where 1 is the maximum; inactive = score below 0.9)
# Summary of the method: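 RUES2-GLR human pluripotent cells seeded 24 h, then differentiated 48 h in defined media with two chemical doses 24 h apart (10-point, 1 nM–200 uM). Fixed, nuclear-stained, imaged; % Sox2+ cells (>5x BMAD over endoderm control median), DMSO-subtracted, fitted upward.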
# [12] = tested on: SRY-box transcription factor 2 (SOX2) Protein Expression, Deisenroth Lab, SOX2 (gene 6657); assay: CCTE_Deisenroth_DEVTOX-GLR_Endo_SOX2: CCTE's DevTox GLR-Endo Assay Evaluation of SRY-box transcription factor 2 (SOX2) Protein Expression, Deisenroth Lab (AID 2284412)
# Summary of the method: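 RUES2-GLR human pluripotent cells were seeded 24 h, then differentiated 48 h with two chemical exposures 24 h apart. Cells were fixed, nuclei stained and imaged by high-content microscopy. Endpoint is %SOX2+ cells over cell count, minus 0.2% DMSO control; 10-point series 1 nM–200 uM.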
# [13] = tested on: SRY-box transcription factor 17 (SOX17) Protein Expression, Deisenroth Lab, SOX17 (gene 64321); assay: CCTE_Deisenroth_DEVTOX-GLR_Endo_SOX17: CCTE's DevTox GLR-Endo Assay Evaluation of SRY-box transcription factor 17 (SOX17) Protein Expression, Deisenroth Lab (AID 2284413; active = hit-call score of the fitted dose curve at least 0.9, where 1 is the maximum; inactive = score below 0.9)
# Summary of the method: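 Endpoint: % change in SOX17+ fraction (SOX17+ cells / cell count) vs 0.2% DMSO solvent control. RUES2-GLR reporter cells, 48 h endoderm differentiation, two doses at 24 h intervals, high-content fluorescence imaging, 5 fields/well.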
# [14] = tested on: Brachyury (BRA) Protein Expression, TBXT (gene 6862); assay: CCTE_Deisenroth_DEVTOX-GLR_Endo_BRA: CCTE's DevTox GLR-Endo Assay Evaluation of Brachyury (BRA) Protein Expression, Deisenroth Lab (AID 2284417; active = hit-call score of the fitted dose curve at least 0.9, where 1 is the maximum; inactive = score below 0.9)
# Summary of the method: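 Percent BRA+ (mesoderm) RUES2-GLR cells after 48 h differentiation with two exposures, 1 nM - 200 uM; 0.2% DMSO control subtracted.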
# [15] = CCTE_Deisenroth_DEVTOX-GLR_Endo_CellCount: Viability Assessment in CCTE's DevTox GLR-Endo Assay, Deisenroth Lab (AID 2284420; active = hit-call score of the fitted dose curve at least 0.9, where 1 is the maximum; inactive = score below 0.9)
# Summary of the method: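 RUES2-GLR human pluripotent cells seeded 24 h, then differentiated 48 h with two chemical exposures at 24 h intervals (10-point, 1 nM - 200 uM). Fixed, nuclear-stained, imaged; nuclei counts give % change in cell count versus 0.2% DMSO.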
# [16] = tested on: SRY-box transcription factor 2 (SOX2) Protein Expression, Deisenroth Lab, SOX2 (gene 6657); assay: CCTE_Deisenroth_DEVTOX-GLR_Pluri_SOX2: CCTE's DevTox GLR-Pluri Assay Evaluation of SRY-box transcription factor 2 (SOX2) Protein Expression, Deisenroth Lab (AID 2284428; active = hit-call score of the fitted dose curve at least 0.9, where 1 is the maximum; inactive = score below 0.9)
# Summary of the method: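 Human pluripotent RUES2-GLR cells were seeded 24 h, then differentiated 48 h in defined media with two chemical doses at 24-h intervals (10-point, 1 nM–200 uM). Nuclear-stained cells were imaged; SOX2+ cells/cell count gave percent change versus 0.2% DMSO control.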
# [17] = tested on: Brachyury (BRA) Protein Expression, Deisenroth Lab, TBXT (gene 6862); assay: CCTE_Deisenroth_DEVTOX-GLR_Pluri_BRA: CCTE's DevTox GLR-Pluri Assay Evaluation of Brachyury (BRA) Protein Expression, Deisenroth Lab (AID 2284429)
# Summary of the method: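 Human pluripotent RUES2-GLR cells, seeded 24 h, were differentiated 48 h in defined media with two chemical doses at 24-h intervals (10-point, 1 nM - 200 uM). Readout: percent BRA+ cells by fluorescent reporter imaging, minus 0.2% DMSO control.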
# [18] = CCTE_Deisenroth_DEVTOX-GLR_Pluri_CellCount: Viability Assessment in CCTE's DevTox GLR-Pluri Assay Evaluation of Total Cell Counts, Deisenroth Lab (AID 2284430; active = hit-call score of the fitted dose curve at least 0.9, where 1 is the maximum; inactive = score below 0.9)
# Summary of the method: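 RUES2-GLR human pluripotent cells, seeded 24 h, then differentiated 48 h with two chemical exposures 24 h apart; 10-point series 1 nM - 200 uM. Fixed, nuclear-stained, imaged (5 fields/well); nuclei count as % change vs 0.2% DMSO.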
# Chain of Cellular tumor antigen p53 (Homo sapiens) (P04637 whole entry, looked up): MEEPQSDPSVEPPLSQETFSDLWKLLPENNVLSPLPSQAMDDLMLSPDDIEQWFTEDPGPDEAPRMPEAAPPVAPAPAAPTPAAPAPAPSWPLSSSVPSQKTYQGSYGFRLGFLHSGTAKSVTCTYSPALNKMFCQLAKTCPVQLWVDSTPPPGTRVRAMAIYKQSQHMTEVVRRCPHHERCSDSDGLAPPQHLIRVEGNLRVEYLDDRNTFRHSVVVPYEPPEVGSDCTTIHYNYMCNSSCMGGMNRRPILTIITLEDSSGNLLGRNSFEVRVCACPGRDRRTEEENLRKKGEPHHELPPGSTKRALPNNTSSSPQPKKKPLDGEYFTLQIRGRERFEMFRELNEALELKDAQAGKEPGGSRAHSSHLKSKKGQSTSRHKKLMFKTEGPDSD
SMILES,outcome [1],outcome [2],outcome [3],outcome [4],outcome [5],outcome [6],outcome [7],AC50 [8],AC50 [9],AC50 [10],AC50 [11],AC50 [12],AC50 [13],AC50 [14],AC50 [15],AC50 [16],AC50 [17],AC50 [18]
CC1=Nc2ccccc2C1(C)C,inactive,inactive,inactive,inactive,inactive,inactive,inactive,–,–,–,–,–,–,–,–,–,–,–
O=Cc1cccc(Br)c1,inactive,inactive,inactive,inactive,inactive,–,inactive,–,–,–,–,–,–,–,–,–,–,–
CCC(=O)c1c(O)cc(O)cc1O,inactive,inactive,inactive,inactive,inactive,–,inactive,–,–,–,–,–,–,–,–,–,–,–
O=C1Cc2cc(CCN3CCN(c4nsc5ccccc45)CC3)c(Cl)cc2N1,inactive,inactive,inactive,inactive,inactive,inactive,inactive,3.94 µM (active),3.31 µM (active),3.91 µM (active),4.3 µM (active),6.29 µM (active),3.99 µM (active),4.78 µM (active),3.31 µM (active),4.27 µM (active),4.26 µM (active),4.26 µM (active)
